LmPK inhibitor: LmPK (Leishmania mexicana) enzyme inhibition; Q27686; AID 1721; Potency, µM (series often up to 57.5 µM), inactives show at the top dose activity change, negative = inhibition, hits mostly inhibitors; purified LmPK, Kinase-Glo ATP luminescence, 1 h; 290,000 compounds, 0.37% hits
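Kinase-Glo luminescence read after 1 h RT reaction of 0.1 nM LmPK with 0.5 mM PEP and 0.1 mM ADP. Activity scaled between uninhibited and enzyme-free controls.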
Tb PYK inh: blocks Trypanosoma brucei pyruvate kinase. TbPYK enzyme, Kinase-Glo Plus ATP luminescence, 45 min. Potency, µM (doses to about 76.8 µM), for inactives: top-dose activity, negative = inhibition, actives largely listed as inhibitors. 410,000 compounds, 0.12% hits. AID 624173; also: nearly all actives have a fitted effect of over 50% in size
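In this concentration-response screen, enzyme-free wells defined baseline while DMSO plates tracked drift. Each reaction combined TbPYK, substrate, compound and 130 uM ADP for 45 min at room temperature. Kinase-Glo Plus luminescence gave the signal.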
RE007 growth inh: less growth of the S. pombe RE007 Vpr strain. S. pombe RE007 Vpr strain, BacTiter-Glo ATP luminescence, 24 h. Potency, µM (doses to about 92.2 µM), for the others: at the top dose activity change, negative = less growth, most hits filed as inhibitors. 360,000 compounds, 0.21% hits; active = well fitted falling curve with a large enough effect; inconclusive = small, poorly fitted or top-dose-only effect; inactive = no such curve, though single readings can be large or run the other way; also: nearly all actives have a fitted effect of over 50% in size
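Fission yeast RE007 carrying one integrated HIV-1 vpr copy, seeded at OD 0.01 in PMG+AL medium with 23 nL pinned compound. Grown 24 h at 30 degrees; viability read by BacTiter-Glo luminescence after 5 min.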
FBPA Giardia inh: inhibitors of Giardia lamblia fructose-1,6-bisphosphate aldolase; AID 2451; A8B2U2; purified Giardia FBPA; Potency, µM (series often up to 59.6 µM), for the others: at the highest dose activity, negative = inhibition, usual class: inhibitors; 290,000 compounds, 0.71% hits; also: nearly all actives have a fitted effect of over 55% in size
Target sequence (A8B2U2 whole entry, looked up): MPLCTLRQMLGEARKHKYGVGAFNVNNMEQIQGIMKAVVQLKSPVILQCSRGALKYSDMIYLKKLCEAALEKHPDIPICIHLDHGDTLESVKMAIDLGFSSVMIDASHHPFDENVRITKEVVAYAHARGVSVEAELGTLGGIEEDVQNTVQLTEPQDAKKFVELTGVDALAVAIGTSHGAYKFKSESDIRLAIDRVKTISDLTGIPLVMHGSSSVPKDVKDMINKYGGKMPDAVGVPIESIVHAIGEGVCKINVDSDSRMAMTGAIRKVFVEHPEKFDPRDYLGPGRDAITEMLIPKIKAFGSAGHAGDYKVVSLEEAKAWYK
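40 nM FBPA preincubated 10 min at RT with compound (up to 57.5 uM final), then substrate plus GAPDH/TPI/NAD/arsenate coupling and diaphorase/resazurin added. Fluorescence read after 20 min at RT, 525/598 nm.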
* hit, by the source's call; ? = inconclusive; nt = no result given. Only some compounds are listed: those with a hit (about 0.95% of all), similar ones and a draw of the others. Unless noted, calls follow the shape of the dose curve; as a rule, active = well fitted curve in the direction sought with a large enough effect; inconclusive = small, poorly fitted or top-dose-only effect, or another doubt; inactive = no such curve, though single readings can be large; an effect the other way counts as inactive or inconclusive. % is scaled to controls: 0 for no effect and ±100 for the full control effect; potency is read from the fitted curve at half-maximal effect.

SMILES	LmPK inhibitor	Tb PYK inh	RE007 growth inh	FBPA Giardia inh
CN(C)c1cc(NC(=O)CNC(C)(C)C)c(O)c2c1C[C@@H]1C[C@H]3[C@H](N(C)C)C(=O)C(C(N)=O)=C(O)[C@@]3(O)C(=O)C1=C2O	nt	-4%	nt	nt
O=C(CNCc1ccccc1)Nc1ccccc1-c1ccccc1	-2%	-2%	-2%	1%
O=C(COc1ccc2c(c1)OCO2)Nc1nccs1	14µM*	?	1%	-1%
On1c2c(c3c4nonc4ccc31)CCCC2	-5%	nt	nt	5.6µM*
Cc1cccc(N(CC(=O)NC(C)c2ccccc2)S(=O)(=O)c2ccccc2)c1C (stereo not given)	nt	-10%	nt	nt
C=CCN=C1NN=C(c2ccc3c(c2)OCCO3)CS1	10µM*	-15%	0%	-24%
CC(C)[C@@H](CO)NC(=O)c1ccc2c3n(nc2c1)-c1ccccc1CO3	14µM*	-24%	-27%	-2%
COc1ccccc1-n1c(CCn2nc(C)c(Br)c2C)n[nH]c1=S	?	3.5µM*	2%	-13%
O=C1OCC2OC(O)C(O)C(O)C2OC(=O)c2cc(O)c(O)c(O)c2-c2c(O)c(O)c3oc(=O)c4c(c(O)c(O)c5oc(=O)c2c3c54)-c2c1cc(O)c(O)c2O (stereo not given)	-16%	nt	nt	4µM*
COc1ccc(NC(=O)C(OC)c2ccccc2)cc1Cl (stereo not given)	1%	-1%	-5%	0%
CCOc1ccc(NC(=O)c2sc3nc4c(cc3c2N)CN(Cc2ccccc2)CC4)cc1	nt	2%	nt	nt
CC(=O)n1cc(C=C2C(=O)NC(=O)NC2=O)c2ccccc21	-1%	28µM*	5%	?
O=C(N/N=C/c1cccs1)c1n[nH]c2c1CCCC2	14µM*	-21%	-9%	1%
COc1cccc(/C=N/n2c(C3CCCCC3)n[nH]c2=S)c1OC	0%	5.6µM*	8%	9%
COc1cc(/C=C2/C(=O)c3cccc([N+](=O)[O-])c3C2=O)c(Br)cc1O	14µM*	?	-12%	-30%
O=C(Nc1ncn[nH]1)c1c(Cl)ccc(Cl)c1Cl	-3%	-6%	18%	-5%
Cc1occc1C(=O)N/N=C/c1cccs1	14µM*	-17%	-20%	nt
COc1ccccc1-n1c(-c2ccccc2)n[nH]c1=S	-16%	6.3µM*	30%	-8%
CCOc1ccc(-c2ccc(SCC)nn2)cc1	11µM*	?	-8%	1%
O=C(/C=C/c1ccc(OC2CSC2)cc1)c1ccccc1	25µM*	?	?	0%
COc1ccc(NC(=O)N2c3ccc(OC)cc3C(C)=CC2(C)C)cc1	3%	-5%	-15%	11µM*
COc1ccc(-c2cc3c(nn2)-c2ccccc2C3=O)cc1	?	?	?	-17%
O=C(Nc1ccc(C(=O)N2CCCC2)cc1)c1ccccc1F	14µM*	?	-26%	0%
CN(C)c1ccc(/C=N/n2c(-c3cccnc3)n[nH]c2=S)cc1	0%	2.8µM*	12%	6%
Nc1cccc(-c2nc3ccccc3[nH]2)c1	?	-7%	-2%	1%
SMILES	LmPK inhibitor	Tb PYK inh	RE007 growth inh	FBPA Giardia inh
COc1ccccc1-c1nnc(C2CCN(S(=O)(=O)c3ccc(F)c(C)c3)CC2)o1	nt	-19%	nt	nt
CCN(CC)CCN(C(=O)c1ccc(C(=O)OC)cc1)c1nc2ccc(Cl)cc2s1	nt	0%	nt	nt
COc1ccc(OC)c(/C=N/Nc2nncn2/N=C/c2cc(OC)ccc2OC)c1	3%	-4%	-17%	?
Fc1ccc(NCc2ccccc2-c2nnc(-c3ccccc3Cl)o2)cc1Cl	nt	-15%	nt	nt
CCOc1ccc(N2C(=O)CC(Sc3nc4ccc(OCC)cc4s3)C2=O)cc1 (stereo not given)	nt	-10%	-10%	nt
Cc1nc(NC(=O)c2ccco2)sc1C(=O)O	25µM*	25µM*	?	-6%
COc1ccc(OC)c(-n2c(-c3ccccc3)n[nH]c2=S)c1	2.2µM*	11µM*	-6%	-9%
O=C(O)c1ccc2c(=O)n(-c3ccccc3F)c(=S)[nH]c2c1	1%	-13%	1%	2%
CC(C)c1cccc(-c2csc(C(O)c3ccc(F)c(F)c3)n2)c1 (stereo not given)	nt	-3%	40µM*	nt
CCN(CC)Cc1ccc(NC(=O)c2sc3cc(Cl)ccc3c2Cl)cc1	-4%	-1%	28µM*	-1%
COc1ccc(-c2ccc(SC)nn2)cc1	14µM*	?	?	-10%
S=c1[nH]nc(CCc2ccccc2)n1-c1ccccc1	3.5µM*	?	-11%	7%
CCCCN(C)S(=O)(=O)c1ccc(C(=O)Nc2nnc(-c3cccs3)o2)cc1	2%	nt	nt	-29%

Source: PubChem (National Center for Advancing Translational Sciences (NCATS))
